# Hit rate of the full screen: of about 330,000 compounds, about 10,000 (3%) were called active. This excerpt belongs to a sample that is enriched for actives. Values without a mark were called inactive.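 The calls were made as follows: active = inhibition of at least 50% at 8 µM in the primary screen; inactive = the rest.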
# Biological target: Protein Mdm4 (Homo sapiens) + E3 ubiquitin-protein ligase Mdm2 (Homo sapiens) (UniProt O15151+Q00987)
# Assay: inhibitors of human Mdm2-MdmX association, primary screen, cell-based, luminescence, split luciferase, SaOS-2, uHTS (AID 485346)
# Details: SaOS-2 split-luciferase Mdm2/MdmX complementation, at 8 µM, active compounds read high
# Sequence of Protein Mdm4 (Homo sapiens) + E3 ubiquitin-protein ligase Mdm2 (Homo sapiens) (O15151 whole entry, looked up): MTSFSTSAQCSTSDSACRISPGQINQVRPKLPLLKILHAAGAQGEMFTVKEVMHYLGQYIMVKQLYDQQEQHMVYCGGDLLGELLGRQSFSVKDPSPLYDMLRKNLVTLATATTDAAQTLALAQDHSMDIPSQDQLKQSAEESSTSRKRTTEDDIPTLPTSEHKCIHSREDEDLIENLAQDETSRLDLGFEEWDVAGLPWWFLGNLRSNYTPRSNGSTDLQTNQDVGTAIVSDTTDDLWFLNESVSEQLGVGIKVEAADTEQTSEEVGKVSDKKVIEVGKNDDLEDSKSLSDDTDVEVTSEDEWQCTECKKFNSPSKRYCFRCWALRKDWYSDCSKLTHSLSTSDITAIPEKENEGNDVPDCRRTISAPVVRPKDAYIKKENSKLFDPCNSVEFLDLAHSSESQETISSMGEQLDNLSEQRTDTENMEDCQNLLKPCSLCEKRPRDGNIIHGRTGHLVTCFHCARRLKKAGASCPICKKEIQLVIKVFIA
# Sequence of Protein Mdm4 (Homo sapiens) + E3 ubiquitin-protein ligase Mdm2 (Homo sapiens) (Q00987 whole entry, looked up): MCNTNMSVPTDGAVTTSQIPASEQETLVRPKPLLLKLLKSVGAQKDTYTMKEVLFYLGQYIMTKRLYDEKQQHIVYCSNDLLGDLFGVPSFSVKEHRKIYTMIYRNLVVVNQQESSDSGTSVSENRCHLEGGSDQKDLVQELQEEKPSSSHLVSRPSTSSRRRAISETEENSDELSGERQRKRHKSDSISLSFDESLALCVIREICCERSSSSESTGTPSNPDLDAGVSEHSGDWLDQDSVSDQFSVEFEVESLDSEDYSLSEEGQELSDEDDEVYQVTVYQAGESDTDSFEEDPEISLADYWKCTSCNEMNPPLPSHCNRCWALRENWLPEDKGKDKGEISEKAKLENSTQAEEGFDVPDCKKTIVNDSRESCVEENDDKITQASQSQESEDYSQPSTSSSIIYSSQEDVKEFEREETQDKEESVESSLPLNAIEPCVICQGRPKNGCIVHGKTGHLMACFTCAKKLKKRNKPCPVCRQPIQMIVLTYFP
row,SMILES,inhibition
1,Cc1ccc(-c2nc(C)sc2CC(=O)OCC(=O)Nc2c(F)cccc2F)cc1,7.55%
2,O=C(Nc1ccncc1)c1ccc(Cl)c([N+](=O)[O-])c1,6.79%
3,COc1ccc(CC(NC(C)=O)C(=O)NC2CCN(C(=O)c3ccc(Cl)cc3)CC2)cc1 (configuration not stated),7.62%
4,CNC(=O)C1CC(=O)N(c2ccc(OCC(=O)Nc3ccccc3C)cc2)C1 (configuration not stated),10.1%
5,Nc1nonc1-n1nnc(C(=O)N/N=C/c2ccccc2O)c1CN1CCCC1,52.8% (active)
6,Cc1ccc(-n2nc(C)c(/C=N/NC(=O)c3cccs3)c2Cl)cc1,3.87%
7,O=C(COC(=O)c1ccccc1Cl)NC1CCCCCCC1,4.18%
8,COc1ccc(C(=O)NC(=S)NNC(=O)CCc2ccccc2)cc1,58.1% (active)
9,Cc1c(Br)c([N+](=O)[O-])nn1C(C)C(=O)Nc1nccs1 (configuration not stated),9.97%
10,CN1C(=O)[C@H]2[C@@H](/C=C/c3ccccc3)N3C(=O)CN(Cc4ccc(-c5ccccc5)cc4)C(=O)[C@@]3(C)[C@H]2C1=O,22.2%
11,N#CCC(=O)N/N=C/c1cn(Cc2ccc3ccccc3c2)c2ccccc12,67.9% (active)
12,Cc1cccc(Nc2nc(NCCO)nc(N3CCCC3)n2)c1,-22.4%
13,Nc1nnnn1CC(=O)N/N=C/c1ccc(-c2cccc(Cl)c2)o1,0.676%
14,NC(=O)Nc1ccc(C(=O)OCC(=O)NC2CCCc3ccccc32)cc1 (configuration not stated),-3.47%
15,CSCCC1NC(=O)N(CC(=O)Nc2cccc(S(=O)(=O)N3CCCCCC3)c2)C1=O (configuration not stated),2.6%
16,COc1cc2c(cc1NC(=O)CN1CCN(S(=O)(=O)c3ccc(F)cc3)CC1)oc1ccccc12,49.9%
17,CCOc1cccc(C(=O)Nc2nnc(-c3cccs3)s2)c1,-36.4%
18,Cc1cc(C)nc(NC(=O)/C=C/c2ccc(Cl)cc2)n1,6.82%
19,COc1ccc(C(=O)NCc2nnc(SCC(=O)Nc3cccc(OC)c3)o2)cc1,20.2%
20,FC(F)(F)c1nnc2ccc(N3CCN(c4ccccc4)CC3)nn12,26.8%
21,CCN1C(=O)N[C@@H](CCc2ccccc2)C(C(=O)OC)=C1C,10.9%
22,CCCNC(=O)OC[C@H]1O[C@H](CCO/N=C/[C@@H](NS(=O)(=O)c2ccc(C)cc2)[C@H](C)/C=C/CC(=O)OC)C=C[C@@H]1Oc1ccc(OC)cc1,20.8%
23,Cc1nc(Nc2ccccc2F)c2nnn(Cc3ccccc3Cl)c2n1,4.88%
24,COc1ccc(NC(=O)c2cccc3c2C(=O)N(CC2CCCO2)C3)cc1OC (configuration not stated),-24.7%

row,SMILES,inhibition
1,CS(=O)(=O)N(CC(=O)Nc1ccc(Cl)c(Cl)c1)C1CCCCC1,11.5%
2,Cc1ccc(OCCOCCOc2ccc(Br)cc2/C=N\NC(=O)c2ccncc2)cc1,59.9% (active)
3,Cc1cccc(C)c1NC(=O)CCS(=O)(=O)c1cccc2nsnc12,-1.39%
4,Cc1ccc(C)c(NS(=O)(=O)c2c(C)[nH]c(C)c2C(=O)N2CCCCC2)c1,-0.656%
5,CN1CCN(CCCNC(=O)c2ccc(/C=C3\Oc4ccccc4N(Cc4ccc(Cl)cc4)C3=O)cc2)CC1,99.3% (active)
6,COCCN(C(=O)CC1CCCCC1)c1c(N)n(CC(C)C)c(=O)[nH]c1=O,13.6%
7,COc1cc(/C=C2\Oc3ccc(C#Cc4ccc(O)cc4)cc3C2=O)cc(OC)c1,62.4% (active)
8,CCOC(=O)c1ccc(NC(=O)CCn2c(=O)oc3ccccc32)cc1,8.91%
9,CCOc1ccc2nc(Cl)c(C3CC(c4ccccc4)=NN3C(=O)c3cccs3)cc2c1 (configuration not stated),95% (active)
10,COc1ccc(-c2nnc(SCC(=O)c3ccc4c(c3)OCCO4)o2)cc1,17.3%
11,CC(C)(c1ccccc1)c1ccc(OCCN)cc1,29.2%
12,COCCSc1nnc(NC(=O)CCS(=O)(=O)Cc2ccccc2)s1,25.9%
13,O=C(Nc1ccc2c(c1)OCCO2)C1CCCN(c2ncccn2)C1 (configuration not stated),-64.3%
14,COc1ccc(C2=Nn3c(nnc3-c3ccccc3OC)SC2)cc1OC1CCCC1,88.2% (active)
15,COc1cc(Cl)cc(C2NC(=O)NC(C)=C2C(=O)NCc2ccccc2)c1O (configuration not stated),-8.24%
16,Cc1cccc2cc(CN(Cc3nnnn3Cc3ccccc3)C3CCCC3)c(=O)[nH]c12,13.2%
17,CC1=C(C(N)=O)C(c2ccc(F)cc2)n2nc(CCCO)nc2N1 (configuration not stated),1.82%
18,COc1ccc(CC(=O)NCC(=O)N/N=C/c2cc(Br)ccc2OC)cc1,41.6%
19,O=C(COC(=O)CNC(=O)C1CCCCC1)NCc1ccccc1,17.1%
20,Cc1sc(NC(=O)C2=COCCO2)c(C#N)c1C,-49.9%
21,CCCCn1c(N)c(N(CCOC)C(=O)c2cccc(OCc3ccccc3)c2)c(=O)[nH]c1=O,-6.7%
22,CN=c1scc(-c2cc(OC)ccc2OC)n1/N=C/c1c(C)[nH]c2ccccc12,20.3%
23,O=C(CSc1nccn1-c1cccc(F)c1)NC1CCCC1,6.79%
